Test results published in PMC4336329 (PLoS ONE, 2015).
The whole screen tested about 310,000 compounds, of which about 14,000 (4.5%) showed an effect of 50% or more. Effects have a minus sign here. Shown is part of a subset that was picked to be rich in strong results.

The compounds below were run against human ether-à-go-go-related gene (hERG) potassium channel (human, UniProt Q12809) (assay: primary screen, population patch clamp on CHO cells stably expressing hERG; higher = less effect of the substance).
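Further: peak tail current of the secondary pulse compared with the same well before compound.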

Sequence of human ether-à-go-go-related gene (hERG) potassium channel (Q12809 whole entry, looked up): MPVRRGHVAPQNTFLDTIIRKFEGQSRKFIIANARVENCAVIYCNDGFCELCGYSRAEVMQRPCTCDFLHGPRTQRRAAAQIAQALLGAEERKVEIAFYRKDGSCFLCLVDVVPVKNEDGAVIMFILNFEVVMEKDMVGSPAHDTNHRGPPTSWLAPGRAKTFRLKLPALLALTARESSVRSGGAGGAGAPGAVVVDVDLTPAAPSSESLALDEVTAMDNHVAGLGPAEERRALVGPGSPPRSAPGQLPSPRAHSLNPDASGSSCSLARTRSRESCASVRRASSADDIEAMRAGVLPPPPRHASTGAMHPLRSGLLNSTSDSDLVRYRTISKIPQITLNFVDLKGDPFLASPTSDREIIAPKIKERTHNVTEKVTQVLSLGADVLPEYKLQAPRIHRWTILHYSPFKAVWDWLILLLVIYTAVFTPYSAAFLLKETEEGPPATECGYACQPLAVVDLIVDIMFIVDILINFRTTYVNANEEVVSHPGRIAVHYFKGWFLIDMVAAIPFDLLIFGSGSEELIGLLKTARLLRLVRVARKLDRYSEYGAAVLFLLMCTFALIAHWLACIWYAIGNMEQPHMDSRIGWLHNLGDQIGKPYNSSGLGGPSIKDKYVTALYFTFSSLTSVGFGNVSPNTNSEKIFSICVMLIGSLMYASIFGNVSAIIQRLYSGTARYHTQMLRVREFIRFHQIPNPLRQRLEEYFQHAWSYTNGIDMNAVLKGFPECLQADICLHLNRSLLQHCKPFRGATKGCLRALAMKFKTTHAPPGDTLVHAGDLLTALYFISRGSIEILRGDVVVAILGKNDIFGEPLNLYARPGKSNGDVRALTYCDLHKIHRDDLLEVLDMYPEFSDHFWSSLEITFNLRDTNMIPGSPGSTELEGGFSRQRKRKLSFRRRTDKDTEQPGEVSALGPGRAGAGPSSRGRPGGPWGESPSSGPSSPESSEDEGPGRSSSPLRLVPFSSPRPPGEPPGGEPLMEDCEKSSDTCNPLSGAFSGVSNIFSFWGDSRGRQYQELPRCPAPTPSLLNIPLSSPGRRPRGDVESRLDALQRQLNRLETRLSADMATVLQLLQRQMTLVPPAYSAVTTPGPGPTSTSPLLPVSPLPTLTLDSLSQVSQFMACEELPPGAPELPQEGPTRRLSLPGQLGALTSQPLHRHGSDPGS

Compound | hERG current change (%, negative = inhibition) at 10uM
CCCC(=O)Nc1ccc(C(=O)COC(=O)C2CC2C)cc1 (stereo not shown) | 5.46%
COc1cc(Cl)c(C)cc1NC(=O)c1cc(S(=O)(=O)N(C)C)ccc1N1CCCC1 | -51.8%
S=C(Nc1ccc(Cl)cc1Cl)NC1CCN(Cc2ccccc2)CC1 | -2.76%
CCCCn1c2ccc(F)cc2c2nnc(NN)nc21 | -44.9%
Cc1ccc(COCCN2CCN(S(=O)(=O)c3ccccc3)CCC2=O)cc1 | -0.87%
CN(Cc1ccccc1)C(=O)CCS(=O)(=O)c1cc2c(cc1Cl)NC(=O)CO2 | -38.9%
COc1ccc(C2/C=C\CN(C(=O)c3ccccc3)[C@H](Cc3ccccc3)C(=O)N2Cc2ccc(F)cc2)cc1 (stereo partly shown) | 17%
CCOC(=O)N1CCC(NC(=O)Cc2ccccc2)CC1 | 15.6%
O=C(c1ccc(Cl)cc1)C1CCCN(Cc2cccn2-c2cccnc2)C1 (stereo not shown) | -42%
O=C(/C=C/c1cccc([N+](=O)[O-])c1)NCCc1ccc(F)cc1 | -21.8%
CCCc1cc(-n2cnc3ccccc32)n2c(nc3ccccc32)c1C#N | -50.1%
CCN(CC)C1=CC(=[N+]2CCCC2)CC(C)(C)C1.[I-] | -4.08%
CN1CCN(c2ccc(NC(=O)CSc3ccccc3)cc2F)CC1 | -68.4%
N=c1c2c3c(sc2ncn1Nc1ccccc1)CCC3 | -29.6%
c1ccc(N2CCN(c3nc(-c4cccs4)nc4ccccc34)CC2)cc1 | -8.84%
COc1ccc(Nc2nc(N3CCOCC3)nc(N3CCOCC3)n2)cc1 | 11.7%

Compound | hERG current change (%, negative = inhibition) at 10uM
Cn1cc(CN2CCC(n3nccc3NC(=O)c3ccccc3Cl)CC2)cn1 | -32.9%
CC(=O)c1cccc(Nc2cc(C)nc3ccc(C)cc23)c1.Cl | -65.2%
COc1ccc(S(=O)(=O)N2CCN(CCc3ccccc3)CC2)c(OC)c1 | -25.6%
O=C(Nc1ccc(F)c(Cl)c1)c1cccnc1 | -65.9%
COc1ccccc1C(=O)Nc1ccnn1C1CCN(C)CC1 | -32.7%
CCOC(=O)C1CN(S(=O)(=O)c2ccc(C)cc2)c2cc(S(=O)(=O)CC)ccc2O1 (stereo not shown) | -41%
CCc1nn(CC(=O)N2CCN(c3cc(C)ccc3C)CC2)c(=O)c2cc3occc3n12 | 13%
CCOC(=O)C1CCN(C(=O)C2CCN(S(=O)(=O)N3CCCC3)CC2)CC1 | -64.9%
Cn1c(/C(C#N)=C/c2ccc(-c3ccc(S(N)(=O)=O)cc3)o2)nc2ccccc21 | -38.1%
CCSc1nc2c(c(=O)n(C)c(=O)n2C)n1Cc1ccc(Cl)cc1 | -17.5%
Cc1nnc(SCC(=O)Nc2cc(S(C)(=O)=O)ccc2Cl)n1Cc1ccccc1 | 6.22%
COc1ccc(NC(=O)Nc2nnc(-c3ccccc3SCc3ccccc3)s2)cc1 | 13.6%
O=C(NCCc1ccccc1)C1CCC(Cn2c(=O)c3ccccc3n(Cc3cccnc3)c2=O)CC1 (stereo not shown) | -37.3%
CCN(CC)C(=O)N1CCN(C)CC1.O=C(O)CC(O)(CC(=O)O)C(=O)O | 23.2%
COc1ccc(CCNC(=O)CCC(=O)N2CCOc3ccc(Cl)cc32)cc1OC | -20.2%
